Source: PubChem BioAssay AID2642 (Johns Hopkins Ion Channel Center, 2010)
Hit rate of the full screen: of about 310,000 compounds, about 3,900 (1.3%) were called active.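 How the source made its calls: active means compounds whose thallium flux B-score, printed positive for inhibition, exceeds three library SD while starting fluorescence stays within three; inactive means the rest.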 What follows is part of a selection rich in actives, with near analogues and random picks from the rest.

These compounds were tested against Potassium voltage-gated channel subfamily KQT member 1 (Homo sapiens) (UniProt P51787) (assay: KCNQ1 potassium current blockers – cell-based, thallium flux, high-throughput, primary screen (AID 2642;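 further: channel opened by potassium depolarization with thallium stimulus after 20 min compound exposure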)). Details: CHO-K1 KCNQ1, FluxOR thallium flux fluorescence, at 10 µM; active compounds read high.
Sequence of Potassium voltage-gated channel subfamily KQT member 1 (Homo sapiens) (P51787 whole entry, looked up): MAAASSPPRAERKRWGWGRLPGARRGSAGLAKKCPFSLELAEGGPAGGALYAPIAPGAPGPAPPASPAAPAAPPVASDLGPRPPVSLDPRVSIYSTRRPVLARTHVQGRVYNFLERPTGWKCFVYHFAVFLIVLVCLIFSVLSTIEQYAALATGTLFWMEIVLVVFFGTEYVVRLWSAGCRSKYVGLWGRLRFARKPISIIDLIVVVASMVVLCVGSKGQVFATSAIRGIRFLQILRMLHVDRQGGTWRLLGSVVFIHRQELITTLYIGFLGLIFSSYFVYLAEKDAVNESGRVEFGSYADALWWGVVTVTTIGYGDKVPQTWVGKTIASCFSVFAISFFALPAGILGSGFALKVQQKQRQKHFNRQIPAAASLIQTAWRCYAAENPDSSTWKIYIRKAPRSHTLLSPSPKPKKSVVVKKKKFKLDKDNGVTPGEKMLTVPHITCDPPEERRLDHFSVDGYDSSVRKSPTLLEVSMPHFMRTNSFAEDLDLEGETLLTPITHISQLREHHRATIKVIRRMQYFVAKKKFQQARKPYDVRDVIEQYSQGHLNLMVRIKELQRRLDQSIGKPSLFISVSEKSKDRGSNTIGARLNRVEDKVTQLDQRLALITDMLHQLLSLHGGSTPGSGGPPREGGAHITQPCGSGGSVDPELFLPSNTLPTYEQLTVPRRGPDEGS

B-score, active:
Cc1cccc(Nc2ccccc2C(=O)NCc2ccco2)c1C 9
COc1ccc(C(CNC(=O)c2cccc(NS(=O)(=O)c3ccc(C)c(F)c3)c2)N2CCCC2)cc1 (stereo not given) 8
CC(C)c1ccccc1OCC(O)CN(CC(O)COc1cccc2ccccc12)C(C)C (stereo not given) 6
CCCN(CCC)c1nc2c(C)cccn2c(=O)c1/C=C1/SC(=S)N(Cc2ccco2)C1=O 14
N#CC1=C(SCc2ccc(C#N)cc2)N=C(N)C(c2nc(-c3ccccc3)cs2)C12CCCCC2 (stereo not given) 6
Cc1cc(Br)ccc1NC(=O)c1cnc(N2CCN(c3ccccn3)CC2)c2ccccc12 7
Clc1cccc(-c2nc(NCC3CCCO3)c3ccccc3n2)c1 (stereo not given) 6
C=CCOC(=O)C1=C(C)NC(SCC(=O)OCC)=C(C#N)C1c1ccc(C)cc1 (stereo not given) 6
O=C1c2cccc3c([N+](=O)[O-])ccc(c23)C(=O)N1CC1CCCO1 (stereo not given) 6
O=C(NCCc1ccccc1)c1ccc2c(c1)N(Cc1ccccc1)CCS2 10
CCOc1ccc(CN(Cc2ccco2)C(c2cccs2)c2nnnn2C(C)(C)C)cc1 (stereo not given) 7
N#C/C(=C\c1ccc(N2CCOCC2)o1)C(=O)N1CCOCC1 7
CCN(CC)CCN(C(=O)c1cc(Cl)sc1Cl)c1nc2cc3c(cc2s1)OCO3 7
N#Cc1c(/N=C/N2CCCC2)oc(-c2ccccc2)c1-c1ccccc1 7

B-score, inactive:
O=C(c1cc2sccc2n1Cc1ccc(F)cc1)N1CCc2ccccc21
O=C(NN1CCOCC1)c1cccc(F)c1
CC(=O)N/C(=C/c1ccc(Cl)cc1)C(=O)NCCc1c[nH]c2ccccc12
O=C(NCCCN1CCCCC1)C1CC(=O)N(CCc2ccccc2)C1 (stereo not given)
O=C(NCCc1ccc(Cl)cc1)c1cccc(N2CCCC2=O)c1
CCN(CC)CCN(C(=O)c1ccc(N2C(=O)CCC2=O)cc1)c1nc2cc3c(cc2s1)OCO3
CCC/C=C(\CCC)C(NC(=O)Cc1ccccc1)c1ccc(C(=O)OC)cc1 (stereo not given)
Cc1cc(C)c(S(=O)(=O)N2CCCC2CNC(=O)c2ccc3c(c2)OCO3)c(C)c1 (stereo not given)
O=C(Nc1cccnc1)c1cc2cc(Br)ccc2oc1=O
CCN=C1S/C(=C\c2cc(Br)ccc2OCC(=O)OCC)C(=O)N1CC
Cc1ccc2nc(-c3ccncc3)cc(C(=O)Nc3ccc(OC(F)F)cc3)c2c1
O=C(COc1ccc(S(=O)(=O)N2CCOCC2)cc1Cl)N1CCOCC1
COCCNC(=O)C(c1ccc(O)cc1)N(C(=O)CCC(=O)Nc1nccs1)c1ccc(C)cc1 (stereo not given)
CC1=C(C(N)=O)C(c2sccc2C)n2nnnc2N1 (stereo not given)
CN(C)N(C)C(=O)C(O)(c1ccccc1)c1ccccc1
CC(C)(C)c1ccc(/C=C/C(=O)NC2CCS(=O)(=O)C2)cc1 (stereo not given)
CCC1Sc2ccc(S(=O)(=O)CCC(=O)NCc3cccs3)cc2NC1=O (stereo not given)
Cc1nc(Nc2ccccc2F)c2nnn(Cc3ccccc3Cl)c2n1
C=CCN1CN(S(=O)(=O)c2ccc(OC)cc2)c2nc3ccccc3nc21
CNS(=O)(=O)c1ccc(N2CCCC2=O)c([N+](=O)[O-])c1
CCCc1ccc(C(=O)[C@@H]2[C@@H](C(C)=O)N3c4ccc(F)cc4C=C[C@@H]3[C@@]23C(=O)Nc2ccccc23)cc1
Cc1cccc(OCC(=O)Nc2ccc(NC(=O)c3ccco3)c(C)c2)c1
COc1ccc(NC(=O)c2oc3ccc(S(=O)(=O)N4CCOCC4)cc3c2C)cc1
CC(C)CCN(C(=O)c1csnn1)C(C(=O)NC1CCCC1)c1ccccc1 (stereo not given)
C=CCn1c(-c2sc(-c3ccccc3)nc2C)n[nH]c1=S
COc1cnn(-c2ccc([N+](=O)[O-])cc2)c(=O)c1Cl
Cc1cccc(NC(=O)CSCC(=O)Nc2nnc(C3CC3)s2)c1
Cc1cccc(NC(=O)C2CCCN(C(=O)Nc3ccc(F)cc3)C2)c1C (stereo not given)
COCCNC(=O)CN(Cc1ccco1)C(=O)CCC(=O)Nc1nccs1
COc1ccc(CCNc2ncnc3c2nnn3Cc2ccccc2)cc1
COC(=O)[C@@H](Cc1ccccc1)NC(=O)NCCc1ccccc1
Cc1nc(-c2ccc(Cl)cc2)sc1C1(C)CC(c2ccc(Br)cc2)=NO1 (stereo not given)
CN(C(=O)CCNC(=O)Cn1ccc2ccccc2c1=O)c1ccc(Br)cc1
Clc1ccc(CSc2nnc3c(n2)[nH]c2ccccc23)cc1
Cc1ccc(C(=O)OCC(=O)NC(=O)Cc2ccccc2)c(O)c1
CCC1C=C(c2ccccc2)C=CN=C1N(CC)CC (stereo not given)
CCOC(=O)c1ccc(NC(=O)CSc2nnc(COc3ccccc3OC)n2C)cc1
COc1ccc(/C=C/C(=O)Nc2ccc(C34CC5CC(CC(O)(C5)C3)C4)cc2)cc1OC
COc1ccccc1NC(=O)c1ccc(N2CC3CC(C2)c2cccc(=O)n2C3)c(NC(=O)c2cccnc2)c1 (stereo not given)
CCn1ccnc1CN(C)C(=O)c1cc(COc2ccc(-n3cncn3)cc2)on1
COc1ccc(C2C=C(c3ccc(Br)cc3)Nc3nc(NS(C)(=O)=O)nn32)cc1 (stereo not given)
O=C(c1cc(-c2ccco2)nc2ccccc12)N(Cc1nnc(-c2ccc(Cl)cc2)o1)C1CC1
CC1(C(=O)NCCc2c[nH]c3ccccc23)C=CC2(CCCCC2)N1C(=O)c1ccccc1 (stereo not given)
O=C(COC(=O)c1ccc(S(=O)(=O)N2CCc3ccccc3C2)cc1)NC(=O)NCc1ccco1
O=C(Nc1ccc2c(c1)OCCO2)C(c1ccc(F)cc1)N1CCCCC1 (stereo not given)
Cc1cccc(N2CCC(NCc3c(C(=O)N4CCCCC4)nc4c(C)cccn34)CC2)c1
O=C(CN1C(=O)NC2(CCCC2)C1=O)OCCOc1ccc(F)cc1
COc1ccc(C(=O)NC2CC(C)(C)Cc3c2cnn3-c2ccccc2C)o1 (stereo not given)
Cc1ccccc1NC(=O)CNc1ccccc1N1CCCCC1
O=C(NCC(c1ccco1)N1CCc2ccccc21)c1cccc(F)c1 (stereo not given)
c1ccc(-c2nnc(N3CCOCC3)c3ccccc23)cc1
COCCOC1CCN(C(=O)c2ccc(OC)c(OC3CCN(C(C)C)CC3)c2)CC1
Cc1ccc(CSc2nc(-c3ccccc3)c(C#N)c(=O)[nH]2)cc1
CCNC(=S)N(CCN(CC)CC)Cc1cc2cc3c(cc2[nH]c1=O)OCO3
CN1C(=O)c2cccc3c(N)ccc(c23)C1=O
COc1ccc(-c2c(C#Cc3ccccc3)c3ccccc3n2C)cc1
